# Measurements published in PubChem BioAssay (EPA / NIEHS).
# Activity calls are given as the source filed them. How the source made its calls: active means hit-call score of the fitted dose curve at least 0.9, where 1 is the maximum; inactive means score below 0.9.
# Experiment: IUF_NPC1b_proliferation_BrdU_72hr: Leibniz Research Institute for Environmental Medicine (IUF) 72-hour Neural Progenitor Cell Bromodeoxyuridine (BrdU) Proliferation Assay (NPC1b) (AID 2284207)
# Method in brief: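 Proliferation of primary human neural progenitor cells: 72 h compound treatment at 37C, 5% CO2, pH 7.2-7.6, in EGF/FGF-containing medium. Readout is BrdU uptake (last 16 h) by chemiluminescent ELISA, normalised to DMSO.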
SMILES,outcome,AC50
CNC(=O)Oc1cccc2ccccc12,inactive,–
Cc1c(COC(=O)[C@@H]2[C@H](/C=C(\Cl)C(F)(F)F)C2(C)C)cccc1-c1ccccc1,–,970 nM (active)
COP(=S)(OC)SCn1nnc2ccccc2c1=O,inactive,–
CS(=O)(=O)c1cc(C(F)(F)F)ccc1C(=O)c1cnoc1C1CC1,inactive,–
C=C(C)CN(CC)c1c([N+](=O)[O-])cc(C(F)(F)F)cc1[N+](=O)[O-],–,92800 nM (active)
CCSC(=O)N1CCCCCC1,inactive,–
N#CN=C1SCCN1Cc1ccc(Cl)nc1,inactive,–
O=C(Nc1ccccc1-c1ccc(Cl)cc1)c1cccnc1Cl,inactive,–
CC1(C)C(C=C(Cl)Cl)C1C(=O)OC(C#N)c1cccc(Oc2ccccc2)c1 (configuration not stated),inactive,–
CS(=O)(=O)c1ccc(C(=O)C2C(=O)CCCC2=O)c([N+](=O)[O-])c1,inactive,–
CN/C(=N\[N+](=O)[O-])NCc1cnc(Cl)s1,inactive,–
COC(=O)N(C(=O)N1CO[C@@]2(C(=O)OC)Cc3cc(Cl)ccc3C2=N1)c1ccc(OC(F)(F)F)cc1,–,483 nM (active)
CO/N=C(/C1=NOCCO1)c1ccccc1Oc1ncnc(Oc2ccccc2Cl)c1F,–,142 nM (active)
CC(C)(C)C(=O)C(Oc1ccc(Cl)cc1)n1cncn1 (configuration not stated),–,513 nM (active)
CCOP(=O)(OCC)Oc1nc(Cl)c(Cl)cc1Cl,inactive,–
CCNC(=O)NC(=O)C(C#N)=NOC,inactive,–

# Experiment: IUF_NPC1a_proliferation_area_72hr: Leibniz Research Institute for Environmental Medicine (IUF) 72-hour Neural Progenitor Cell Proliferation Area Assay (NPC1a) (AID 2284208)
# Method in brief: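 Read-out: increase in sphere area over 72 h by automated phase-contrast imaging, fitted in positive direction versus DMSO baseline. One hNPC sphere (0.25-0.35 mm) per well in EGF/FGF medium; growth-factor withdrawal served as positive control.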
SMILES,outcome,AC50
CNC(=O)Oc1cccc2ccccc12,inactive,–
Cc1c(COC(=O)[C@@H]2[C@H](/C=C(\Cl)C(F)(F)F)C2(C)C)cccc1-c1ccccc1,inactive,–
COP(=S)(OC)SCn1nnc2ccccc2c1=O,inactive,–
CS(=O)(=O)c1cc(C(F)(F)F)ccc1C(=O)c1cnoc1C1CC1,inactive,–
C=C(C)CN(CC)c1c([N+](=O)[O-])cc(C(F)(F)F)cc1[N+](=O)[O-],inactive,–
CCSC(=O)N1CCCCCC1,inactive,–
N#CN=C1SCCN1Cc1ccc(Cl)nc1,inactive,–
O=C(Nc1ccccc1-c1ccc(Cl)cc1)c1cccnc1Cl,inactive,–
CC1(C)C(C=C(Cl)Cl)C1C(=O)OC(C#N)c1cccc(Oc2ccccc2)c1 (configuration not stated),inactive,–
CS(=O)(=O)c1ccc(C(=O)C2C(=O)CCCC2=O)c([N+](=O)[O-])c1,inactive,–
CN/C(=N\[N+](=O)[O-])NCc1cnc(Cl)s1,inactive,–
COC(=O)N(C(=O)N1CO[C@@]2(C(=O)OC)Cc3cc(Cl)ccc3C2=N1)c1ccc(OC(F)(F)F)cc1,inactive,–
CO/N=C(/C1=NOCCO1)c1ccccc1Oc1ncnc(Oc2ccccc2Cl)c1F,inactive,–
CC(C)(C)C(=O)C(Oc1ccc(Cl)cc1)n1cncn1 (configuration not stated),inactive,–
CCOP(=O)(OCC)Oc1nc(Cl)c(Cl)cc1Cl,–,8270 nM (active)
CCNC(=O)NC(=O)C(C#N)=NOC,inactive,–
